# SUMO Mot1 rescue: yeast Mot1-301 growth rescue at high temperature, primary screen, SUMOylation pathway inhibitor project, S. cerevisiae, ATP luminescence, 38.5C | S. cerevisiae Mot1-301 growth rescue; percent above DMSO median, 100 means doubled | actives 1% (n = 320,000) | growth rescue, % at 18.8 µM;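 active = every valid replicate shows activation above 250% relative to neutral control wells; inactive = the rest, any valid replicate at or below 250%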
# PfM18AAP inh-1: PfM18AAP inhibitors, malaria aminopeptidase, primary screen, biochemical, QFRET, recombinant enzyme. M18 aspartyl aminopeptidase (Plasmodium falciparum 3D7). H-Glu-NHMec fluorogenic cleavage. inhibition, % at 7.35 µM. actives 1.2% (n = 290,000). AID 1822, 2009;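 active = inhibition above the campaign mean inhibition over all tested compounds plus 3 SD, cut at about 28% in these data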
# ALR inh: inhibitors of human ALR sulfhydryl oxidase, primary screen, biochemical, H2O2 detection, HRP-luminol luminescence, single point | FAD-linked sulfhydryl oxidase ALR (Homo sapiens), P55789 | purified ALR, DTT oxidation | inhibition, % (test concentration not listed) | actives 3.8% (n = 290,000) | AID 485317, 2010;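 active = mean replicate inhibition above about 79%, with every replicate also reaching it, limit read from the data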
# Target sequence (P55789 whole entry, looked up): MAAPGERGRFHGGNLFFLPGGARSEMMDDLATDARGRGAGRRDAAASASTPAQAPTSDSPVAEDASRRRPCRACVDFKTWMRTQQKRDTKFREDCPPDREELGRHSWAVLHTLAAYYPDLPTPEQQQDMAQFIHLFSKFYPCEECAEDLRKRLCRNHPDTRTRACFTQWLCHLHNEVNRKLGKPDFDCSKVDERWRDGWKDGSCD
# HIF activator: HIF pathway transcriptional activators, primary screen, cell-based, U2OS HRE-luciferase, luminescence; actives 0.32% (n = 300,000); AID 1910, 2009; activation, % at 7.5 µM (by protocol); U2OS HRE-luciferase reporter; normalized: DMSO 0%, desferrioxamine 100%;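 active = mean activation of at least 10% of the iron chelator positive control signal, with at least half of replicates also reaching 10%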
# PfM18AAP inh-2: PfM18AAP inhibitors, malaria aminopeptidase, confirmation, biochemical, QFRET, recombinant enzyme, triplicate | inhibition, % at 7.35 µM | AID 2170, 2009 | shares compounds with PfM18AAP inh-1 | actives 28% (n = 2,400) | H-Glu-NHMec fluorogenic cleavage;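 active = mean inhibition over replicate wells above the hit cutoff set for the earlier primary screen, cut at about 29% in these data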
# CTSL1 confirm: cathepsin L1 inhibitors, retest, confirmation, counter-screen for PFM18AAP inhibitor project, biochemical, QFRET, triplicate; inhibition, % at 5.96 µM; purified cathepsin L1, Z-Leu-Arg-MCA fluorescence; AID 2178, 2009; shares compounds with PfM18AAP inh-1; 2,400 tested, under 10 active;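 active = average inhibition across replicates above the hit cutoff set in the earlier primary screen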
# Target sequence (P07711 whole entry, looked up): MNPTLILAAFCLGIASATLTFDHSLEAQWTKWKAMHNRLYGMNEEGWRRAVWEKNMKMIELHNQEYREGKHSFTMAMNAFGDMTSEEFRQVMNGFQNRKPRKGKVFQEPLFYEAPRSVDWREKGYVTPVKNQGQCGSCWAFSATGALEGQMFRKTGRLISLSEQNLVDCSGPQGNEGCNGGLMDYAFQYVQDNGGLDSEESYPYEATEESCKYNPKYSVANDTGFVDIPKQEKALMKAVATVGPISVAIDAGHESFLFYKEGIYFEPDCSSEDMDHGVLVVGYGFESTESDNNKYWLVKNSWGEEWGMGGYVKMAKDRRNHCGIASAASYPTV
# Numbers stand for hits; – = inactive; ? = inconclusive; · = no result given. Only some compounds are listed: those with a hit (about 5.3% of all), similar ones and a draw of the others.
SMILES,SUMO Mot1 rescue,PfM18AAP inh-1,ALR inh,HIF activator,PfM18AAP inh-2,CTSL1 confirm
O=C1/C(=C/c2ccc(O)c(O)c2)SC(=S)N1Nc1ccccc1,·,58,·,–,31,–
Cc1ccc(CSCC(=O)N/N=C/c2sccc2C)cc1,–,–,–,–,·,·
NC(=O)C1CCN(C(=O)C(=O)c2cn(CC(=O)N3CCCC3)c3ccccc23)CC1,–,43.0,–,–,–,–
c1ccc2c(c1)[nH]c1c(N3CCCC3)ncnc12,–,–,–,–,·,·
Cc1ccc(-c2nc3ccc([N+](=O)[O-])cc3[nH]2)cc1,–,–,–,–,·,·
O=C(CSc1ncccn1)Nc1ccc(Cl)c(S(=O)(=O)N2CCOCC2)c1,–,·,–,·,·,·
O=C(O)c1ccc(N/N=C/c2c(F)cccc2Cl)cc1,–,39,–,–,–,–
COC(=O)C1CCN(C(=O)c2cc(S(=O)(=O)N3CCCCC3)ccc2Cl)CC1,–,·,–,·,·,·
Cc1c(NC(=S)N/N=C\c2ccccc2O)c(=O)n(-c2ccccc2)n1C,–,36,–,–,–,–
Cc1nc(SCC(=O)Nn2c(-c3ccccc3)nc3ccccc3c2=O)n[nH]1,–,–,–,–,·,·
Cc1ccc(NC(=O)[C@@H]2CCCN2S(=O)(=O)c2ccc(Cl)cc2)cc1,–,·,–,·,·,·
CC(C)(C)c1ccc(S(=O)(=O)O/N=C2/CCCCC2c2ccc([N+](=O)[O-])cc2[N+](=O)[O-])cc1 (stereo not given),–,38,–,–,–,–
N#Cc1ccc(C(=O)OCC(=O)Nc2ccc(N3CCOCC3)cc2)cc1,–,–,–,–,·,·
C/C(=N\Nc1cccc(C(=O)O)c1)c1ccc(Cl)s1,–,40.7,98.3,–,–,–
COc1cccc(OCC(=O)NNC(=O)c2ccc3ccccc3c2O)c1,·,37.1,·,–,–,–
Cc1cc(=O)n2[nH]c(N)c(N=Nc3ccccc3)c2n1,–,41.5,–,–,32.2,–
O=C(NNc1nc2c(F)cccc2s1)c1ccccc1,–,42.9,–,–,–,–
CC(C)[C@H](NC(=O)c1nn(Cc2ccccc2)c(=O)c2ccccc12)C(=O)O,–,36.1,–,–,–,–
Cc1ccc(/C=c2\sc3n(c2=O)CN(c2cccc(Br)c2)CN=3)o1,·,37.3,–,–,–,–
Oc1ccc(/C=N/N2CCCCC2)cc1O,–,65.6,98.8,–,32.0,–
C/C(=N/NC(=O)c1cc(O)c(O)c(O)c1)c1ccc([N+](=O)[O-])cc1,·,49.6,·,–,–,–
CC(C)(C)C1CCc2c(sc(NC(=O)CSc3ncn[nH]3)c2C#N)C1 (stereo not given),–,34.1,–,–,–,–
CCOc1ccc(-n2c(SCC(=O)Nc3ccc(C(=O)O)cc3)nc3ccccc3c2=O)cc1,–,–,·,–,·,·
O=C(O)c1cccc(-c2ccc(/C=N/n3cnnc3)o2)c1,–,31.8,–,–,–,–
COc1ccccc1N1CCN(C(=S)Nc2ccc(S(=O)(=O)N3CCOCC3)cc2)CC1,–,32,–,–,–,–
SMILES,SUMO Mot1 rescue,PfM18AAP inh-1,ALR inh,HIF activator,PfM18AAP inh-2,CTSL1 confirm
C[C@H](NC(=O)c1nc[nH]c1C(=O)NCCCCCNC(=O)OC(C)(C)C)C(=O)OC(C)(C)C,–,–,·,–,·,·
CCOC(=O)C1=C(CSc2nc(-c3ccncc3)ccc2C#N)OC(N)=C(C#N)C1c1ccc(OC)cc1 (stereo not given),–,34,·,–,–,–
COc1cccc(C(NC(=O)c2ccccc2F)NC(=O)c2ccccc2F)c1,–,–,–,–,·,·
CC12COC3(C(=O)Nc4ccc5ccccc5c4)CC1CCC32C (stereo not given),–,–,–,–,·,·
O=C(/C=C/c1ccc(O)c(O)c1)c1ccccc1O,–,72.4,99.5,–,61.0,–
O=C(COC(=O)COc1ccc(Cl)cc1)Nc1ccc2c(c1)OCCO2,–,·,–,·,·,·
Cc1ccc(CNc2nc(C)nc3sc4c(c23)CCC4)cc1,–,–,–,–,·,·
c1ccc(-c2cc(CSc3nc4ccccc4[nH]3)on2)cc1,–,–,–,–,·,·
CCOC(=O)c1[nH]c(C)c(C(=O)N2CCN(c3ccc(OC)cc3)CC2)c1C,–,–,–,–,·,·
COc1ccc(CCN2CC(C(=O)Nc3nccs3)CC2=O)cc1OC (stereo not given),–,·,–,·,·,·
N#C/C(=C/c1cccnc1)c1ccccc1,–,–,–,–,·,·
CCO[C@@H]1OC(C(=O)N2CCN(C)CC2)=C[C@H](c2coc3ccccc3c2=O)[C@H]1CCCO,–,–,–,–,·,·
O=C(N/N=C/c1ccc(N2CCOCC2)s1)c1ccccc1Br,–,41.1,–,–,–,–
Cc1ccc(S(=O)(=O)CC(C)N2CCN(C3CCCCC3)CC2)cc1 (stereo not given),–,–,–,–,·,·
CC(C)N(C(C)C)S(=O)(=O)c1ccc(NN)nc1,–,37.6,–,–,36.9,–
Cc1nn(-c2ccccc2)c(C)c1NC(=O)COC(=O)c1ccc(O)cc1O,–,–,–,–,·,·
O=C(NC1CCCCC1)c1ccc(Cn2cc(Cl)cn2)cc1,–,–,–,–,·,·
O=C(Oc1ccccc1)c1cccnc1Oc1ccccc1,–,–,–,–,·,·
CC1CCCCN1S(=O)(=O)c1ccc(C(=O)Nc2nnc(-c3ccccc3Cl)o2)cc1 (stereo not given),–,–,–,–,·,·
CC/C(=N\Nc1ccnc2cc(Cl)ccc12)c1ccc(O)cc1,–,34,96,–,–,–
C=CCOc1ccc(C(=O)/C=C2/C(=O)Nc3ccccc32)cc1,–,–,·,–,·,·
COc1cccc(-c2nc(CS(=O)(=O)CC(=O)NCCCc3ccccc3)c(C)o2)c1,–,–,–,–,·,·
CCOC(=O)Cc1csc(NC(=O)C(CC(C)C)NC(=O)C2CCCCC2)n1 (stereo not given),·,–,–,–,·,·
Cc1ccn2cc(CSc3ccccc3N)nc2c1,–,–,–,–,·,·
Cc1ccn2c(C(=O)NNC(=O)Nc3ccc(Cl)cc3)c(C)nc2c1,–,63.9,?,·,48.1,–
SMILES,SUMO Mot1 rescue,PfM18AAP inh-1,ALR inh,HIF activator,PfM18AAP inh-2,CTSL1 confirm
Cc1cc(CNC(=O)c2ccc3c(c2)OCO3)c2ccccc2n1,–,33,–,–,–,–
Cc1ccc(C(=O)OCC(=O)NC2CCCC(C)C2C)cc1S(=O)(=O)N1CCCCC1 (stereo not given),–,·,–,·,·,·
O=C(O)c1ccc(/C=C2\SC(=S)N(Nc3ccccc3)C2=O)cc1,–,–,–,–,·,·
CC(C)(C)C(=O)N1CCN(c2nc3ccc(Cl)cc3s2)CC1,–,–,·,–,·,·
O=c1[nH]sc2ccccc12,·,49.7,·,–,30.0,–
Cc1ccc2nc(-c3ccncc3)c(Nc3ccccc3)n2c1,–,–,–,–,·,·

# Screens: PubChem BioAssay, several laboratories
